Unmarked numbers belong to inactive results. Calls of active or inactive are those of the source.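 How the source made its calls: active means EC50 at or below 10 µM; inactive means EC50 above 10 µM.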
Experiment: compound autofluorescence in calcium buffer – biochemical, fluorescence, no RTF in test wells, artefact control for cardiac thin filament activator project, dose response (AID 504697);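 further: emission near 535 nm under roughly 485 nm excitation as for IANBD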
Conditions: compound-only fluorescence in RTF assay buffer with Ca2+ (no RTF in test wells), artifact counterscreen

SMILES | EC50
CC(Oc1ccc(F)cc1)C(=O)Nc1sc2c(c1C(=O)NCc1cccnc1)CCCC2 (stereo unspecified) | > 71.5 µM
Cc1cc(/C=C2/C(=O)N(C)C(=S)N2C)ccc1N1CCCC1 | 28.8 µM
Oc1ccc2ccc3cccc[n+]3c2c1 | 2.46 µM (active)
CCC[C@@H](CN1CCC[C@H]1CN1C(N)=NC[C@@H]1Cc1ccccc1)N1C[C@@H](Cc2ccccc2)N(CCCC2CCCC2)C1=N | > 71.4 µM
CCN(CC)c1ccc(/C=C2\SC(N)=NC2=O)cc1 | 30.6 µM
CC(=O)Nc1ccc2cc3ccc(NC(C)=O)cc3nc2c1 | > 71.5 µM
CC(=O)N(C)c1ccc(C(O)(C(F)(F)F)C(F)(F)F)cc1 | > 71.5 µM
O=C(NC1CCCCC1)c1cc2nc3c(c(C(F)(F)F)n2n1)CCCC3 | > 71.5 µM
Cc1ccc(N=Nc2c(O)n(CN3CCOCC3)c3ccccc23)cc1 | > 71.5 µM
CCN(CC(=O)Nc1ccccc1C(F)(F)F)C(=O)c1ccc(-n2nc(C)c(CCC(=O)OC)c2C)cc1 | > 71.5 µM
Cc1ccc(C)c(N2CCN(C(=O)CN3C(=S)NC(C)(C)CC3C)CC2)c1 (stereo unspecified) | > 71.5 µM
Cc1ccc(S(=O)(=O)NCCCCCC(=O)Nc2ccccc2C)cc1 | > 71.5 µM
Cc1ccnc2nc(C(=O)OCC(=O)NCCc3ccccc3)nn12 | > 71.5 µM
COC(=O)c1ccc(S(=O)(=O)N2CCC(O)CC2)n1C | > 71.4 µM
N#C/C(=C\c1c[nH]c2ccccc12)C(=O)Nc1ncc(Cc2ccc(Cl)cc2Cl)s1 | > 71.5 µM
CCn1c(=O)c(C(=O)CN2CCCc3ccccc32)c(N)n(Cc2ccccc2)c1=O | 62.2 µM
O=C(O)c1ccccc1CSc1nnnn1-c1ccccc1 | > 71.5 µM
COc1ccccc1N1CCN(c2ccc([N+](=O)[O-])cc2Cl)CC1 | > 71.5 µM

SMILES | EC50
COc1ccc2nc(C)c3cc(C)oc3c2c1 | > 71.4 µM
CCOC(=O)c1sc2nc(C)nc(SCC(=O)NC3CCS(=O)(=O)C3)c2c1C (stereo unspecified) | > 71.5 µM
CNc1ccccc1C(C)(C)c1cc(C)[nH]n1 | > 71.5 µM
COC(=O)C(=N/Nc1ccccc1C(=O)OC)/C(C)=N/O | > 71.5 µM
O=[n+]1c2c(n([O-])c3cc(F)c(N4CCCC4)cc31)CCC2 | 9.61 µM (active)
COc1ccc(S(=O)(=O)N2CN(Cc3ccco3)c3nc4ccccc4nc32)cc1 | > 71.5 µM
CCOc1ccc2ccccc2c1CNCCN1CCOCC1 | > 71.5 µM
Cc1ccc(NC(=O)CN(C)c2ccc(S(=O)(=O)N3CCCC3)cn2)cc1 | > 71.5 µM
Cc1cc(C=C2C(=O)c3ccccc3C2=O)c(C)n1-c1ccccc1 | 29.9 µM
CC1(C)CCN2CCC(C)(C)c3c(O)ccc1c32 | 5.84 µM (active)
CC(COC(=O)c1ccccc1)(COC(=O)c1ccccc1)/[N+]([O-])=C/c1ccccc1 | > 71.5 µM
CN(N=Nc1ccc([N+](=O)[O-])cc1)c1ccccc1 | 8.06 µM (active)
CCN1/C(=C/c2ccc3cc(C)ccc3[n+]2CC)Sc2ccccc21 | > 71.4 µM
O=C1c2cccc3c(N4CCCCC4)ccc(c23)C(=O)N1c1cccc(O)c1 | 5.54 µM (active)
CNC(=O)N(O)C1N(C)C(=O)N(CC(=O)OC)C1(C)C (stereo unspecified) | > 71.5 µM
CSc1ccc(C2C(C(=O)c3ccco3)=C(O)C(=O)N2c2nnc(SC)s2)cc1 (stereo unspecified) | 0.726 µM (active)
CC1=CC(=C(C#N)C#N)C=C(C)N1Cc1ccc(Cl)cc1 | > 71.5 µM
O=[N+]([O-])c1ccc(NN=Cc2cccc3ccccc23)nc1 | 62.7 µM

— PubChem BioAssay AID504697 (The Scripps Research Institute Molecular Screening Center, 2011)
